The whole screen tested about 52,000 sequences, of which about 210 (0.4%) were called active. Many of the other results were omitted from the sample, so actives are more common in it than they were. A number with no mark means an inactive call.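 How the source made its calls: active means gene whose silencing raises cell survival under the drug, median off-target-corrected z-score across its silencing RNAs 2 or more; inactive means the rest.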
test: Resistance to Poly (ADP-Ribose) Polymerase inhibitor: Gene Identification via Genome-wide siRNA Screen; details: mouse BRCA2 R2336H ES cells, olaparib, CellTiter-Glo viability; hits give high values
Text: The role of Poly (ADP-Ribose) Polymerase (PARP) proteins in DNA repair has been elegantly utilized for the synthetic lethality-based treatment of BRCA-deficient tumors by PARP inhibitors. PARP inhibitors are now being used for treatment of BRCA-deficient breast and ovarian cancers. […] While several mechanisms of drug resistance have been identified, majority of these tumors develop drug resistance due to unknown causes. To identified novel regulators of chemo-resistance in BRCA2-mutated cells, we performed a genome wide siRNA library screen. We have found ES cells expressing a hypomorphic allele of BRCA2 to be hypersensitive to PAPP inhibitors (such as olaparib). We used ES cells expressing a mutant allele of BRCA2 that has a single amino acid substitution at position 2336 (arginine to histidine, R2336H). The screen was conducted using an Ambion (Thermo) Silencer Mouse Genome siRNA collection. The library targets 17,575 mouse genes with 3 siRNAs per gene. TET2 (E130014J05Rik) was identified as a top candidate.
Transfections were performed in 384 well plates (Corning 3707). Plates were coated with 0.1% gelatin in H2O overnight at ambient temperature. Gelatin solution was aspirated (BioTek EL406) and siRNAs were printed using a Bravo VPrep liquid handler integrated within a BioCel automation platform (Agilent). Cell viability was measured using CellTiter Glo (Promega). For transfections, […] of serum free media containing Lipofectamine RNAiMax […] was added to wells containing siRNA (0.8pmol). Lipid and siRNA were allowed to complex for 45 min at ambient temperature before addition of 1000 cells in DMEM, 30% FBS to yield final transfection mixtures containing 20 nM siRNA in DMEM, 15% FBS. PARPi (olaparib, AZD2281) was added 48 h post-transfection (500 nM) and viability (CellTiter Glo, Promega) was assayed 72 h later on a PerkinElmer Envision 2104 Multilabel plate reader. Ambion Silencer Select Negative Control #2 was incorporated on all screening plates (16 wells) and the median negative control value on each plate was used for normalization. An siRNA targeting Trp53 was used as a positive control. This control yielded a median protective effect of ~1.9 fold versus negative control throughout the screen. The median absolute deviation (MAD) based z-score was calculated for each siRNA. Genes were then ranked by taking the median value for all siRNAs tested against a given gene. Scores were also adjusted for seed-based off-target effects to help deprioritize likely false positives.

Sequence | z-score
GGGAGCUCUAAAAAAAGUGTT against Olfr390 | 0.0742
GGCCAAUUUGAAUAAUCUATT against Zfp119 | 0.0816
GCCAGAAUGGACUUGAGAATT against V1re6 | -0.0714
GGUGCCUGACCAAAAAGGATT against A830094I09Rik | 2.67 (active)
GGAGUUUGCCACAAUUGUUTT against 2810408E11Rik | -1.26
GCAGAUCUCUUACGUCAUCTT against Adam9 | 0.749
GCUACGCUAUCCAAAUUCUTT against AF529169 | -0.118
GGAGGAAAGAAUGUGUAAATT against Birc3 | -0.544
GGUGAUGUCUCGGUACCCATT against Mvk | -0.664
GGGCUAAAGUUGAUAAUAATT against Psmc3 | -3.32
GGACUGUCAGUACUGUCAATT against E030025L21Rik | -0.201
GGCAAACAAAUGGUUUGUUTT against D430030K24Rik | 2.76 (active)
GGCAUAAAGUUGUUUACAGTT against 3110006P09Rik | 3.24 (active)
CCGGGUGCUGUUCUAUAAGTT against Pecam1 | 0.0651
GGUCAUGGUCUGAGAUUCUTT against Txnl4 | 0.353
GCCAUUAAUAAUCAGUACUTT against Sh2bpsm1 | 0.686
GGAUCCUUCAGCAUUCUUATT against Egr2 | -0.406
GCCUAGACCAGAGAAAGGUTT against AW555464 | 0.139
GCAUCCUACGCAUUAAAUCTT against Olfr146 | -0.12
GGAAAUGCCUUCAGAAAUUTT against Slc9a3r1 | 0.863
CCCUCGAUCCUUUUCACCUTT against Gja4 | 1.09
CGACUUCAUAAUUAUGCAATT against Als2 | 0.307
GGAGUACCUGGACAUUGUGTT against 1110032N12Rik | 0.677

Sequence | z-score
CUCUCGAACAAUCAACCACTT against Olfr315 | -0.314
GGAUAGCUGCCAACACUACTT against BC048937 | -0.0419
GCAAGGUGCACCUAAAGCATT against Egr4 | -2.04
GCACCAUGUCAGGAAGUGUTT against B230315M08Rik | 3.45 (active)
GCAAAAAUUAUGCAGAGCATT against Olfr1443 | 2.55
GGAAAGUUGUAUUUGAUGUTT against Nudt7 | 0.299
GGUUGCACUUUUUCAUAGUTT against Bcl2l2 | 2.83 (active)
GACCGAGUUCAAAGCGAACTT against Atp5e | -2.59
GGGUACAAUAUCCUUAAGUTT against D430033A06Rik | -0.51
CGGACAUUGUUCUGUUUUCTT against Por | 1.14
GGAUUUGGCCAACUCACCCTT against Acpp | 0.16 (active)
CGUUUUCCACAAAGCAAAATT against Olfr1465 | 0.0226
CCUAGUUGAAAAUUGGGAATT against 0610025O11Rik | -0.794
GGACACUUAGCAGCAAAGGTT against Lsm7 | -1.42
CCCACUCCAAACAUCUAAATT against Gadd45b | 0.111
GGUGGAGUUUGUGCAGAAGTT against 2310026J01Rik | 0.572
GGUGCAGUUUAAGAGAGAATT against C630016B22Rik | 0.153
GGACAGUGUUUACAAACUUTT against Fbxw7 | 0.328
GGAAUCGUCUGAGAAAUUCTT against Lgmn | 0.618
GGACAUAAGUGACAGACAUTT against Chrnb2 | -1.32 (active)
GGAGACAAAUAUGAUGUAUTT against Hook1 | -1.94
GGACAAACAUUGGAUUGAUTT against 0610009C03Rik | 0.453
GCUGAAAAUACAAUCUCUGTT against Capn3 | 2.18

Sequence | z-score
GGAGAUGGCUUCUCUCUCGTT against Rarg | 1.37 (active)
GGGUAACAGUGGUGAACCUTT against Col1a1 | -1.52
GGGUAGACAGAAAGCCUUUTT against Olfr111 | -0.573
GGGAGAAGAAAUGGUUUAATT against B230315M08Rik | 1.54 (active)
CGGACUAAGUUUCAAAUCGTT against Pcdha2 | -0.594
GGCAAGAAUCAAGGAGAGATT against Nek1 | 1.44
GGAACAUGAAGCCUUUUACTT against Asb16 | 3.12 (active)
GGGUUCAAGAGAUGAUAUUTT against Usp11 | 2.47 (active)
GGUUUCCAUGGUAACGUGGTT against Tns | 1.17
GGGUGUAUUCUGCUUUGUATT against 2600013N14Rik | -1.3
GGAGACUCAGGAAAAAAUUTT against Olfr1424 | 0.238
GGUACUAAACACCAACUCCTT against B230315M08Rik | 1.28 (active)
GGAGCAAUGUUGUCACAACTT against Fbln1 | -0.548
CCUAUGAAGCUCCAUUAUGTT against Madcam1 | 0.762
GCAUCUUCGAGGUUUCAAATT against BC006583 | 2.47
GGUUGGCCAUAUAAAGAGATT against Smarca3 | 0.771 (active)
GGACUCUUUUCUACGUGGATT against Klhl1 | 3.47 (active)
GGUCAUACACUUCUGCACATT against C330006K01Rik | 1.27
GGACCAGGUAUUCAUGAUCTT against Sema3c | 1.79
GGAGAUGGAGAAGUAGAUUTT against Abcf2 | 0.0903
GGAGCUAAGACAGUUUGGATT against BC022133 | -1.16
GGAGCCGAGUACAACAUCATT against Galgt1 | 0.763

— PubChem BioAssay AID1347423 (Functional Genomics Laboratory (NCATS/FGL), 2020)
